These results are taken from PubChem BioAssay (NCI).

SMILES strings stand for the structures. Compounds without any hit were thinned out: in the full panel of roughly 83,000, 20% have a hit.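 Growth was measured after 48 h exposure to one concentration of compound in 96-well plates. Values under 10 count as active.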 Values without a mark were called inactive. Activity calls are given as the source filed them.

The assay concerns RPMI-8226 leukemia. Put plainly: NCI-60 one-dose screen, 48 h (100 = growth as untreated, 0 = no growth, -100 = all killed). As to conditions: 10 µM unless noted. The procedure:
Growth inhibition of the RPMI-8226 human tumor cell line is measured as a screen for anti-cancer activity. Cells are grown in 96 well plates and exposed to the test compound for 48 hours. Compounds are tested at a single concentration, which is 10^-5 M for most compounds. The reported endpoint is percent growth (GI% or GIPRCNT), where numbers from 0 - 100% represent growth inhibition, and numbers from -100% - 0 represent cell death. For example, a value of 40 represents 60% growth inhibition. A value of 0 means no net growth occurred over the course of the experiment. A value of -40 indicates 40% of cells at the beginning of the experiment died by the end of the experiment. A value of -100 means all cells are dead at the end of the experiment.
NCI-60 Human Tumor Cell Lines Screen was performed using the standard one-dose NCI protocol, which is described in more detail at https://dtp.cancer.gov/discovery_development/nci-60/default.htm.
Compounds with GIPRCNT values below 10 were considered active. Activity score was based on GIPRCNT using the following formula: […]
Score is 0 for GIPRCNT values of 100 or above, 50 for GIPRCNT values of 0, and 100 for GIPRCNT values of -100.
For the compound `Cc1ccc(S(=O)(=O)N/N=C/c2cn(-c3ccc(F)cc3)nc2-c2ccc(S(C)(=O)=O)cc2)cc1`, the growth was 106%.
Consider `COc1cc(/C=N/Nc2ccnc3cc(Cl)ccc23)cc(OC)c1O`, for which the growth is -9.43% (active).
For the compound `Cc1ccc(NC(=O)c2cccc(CN3CCN(C)CC3)c2)cc1Oc1ccc(-c2[nH]nc3ncnc(N)c23)cc1`, the growth is 48.7%.
Turning to `C=CCn1c(SCC(=O)Nc2cccc(C(=O)/C=C/c3ccccc3Cl)c2)nc2ccccc2c1=O`, the growth is 1.65% (active).
On to `C=C1C(=O)O[C@@H]2C[C@@H](C)CCC(=O)[C@](C)(OC(C)=O)C[C@H](OC(=O)/C(C)=C\C)[C@@H]12`, for which the growth is 32.3%.
Regarding `CN1C(=O)N(C)C2Nn3c(s/c(=C\c4ccccn4)c3=O)=NC21` (stereo not given), the growth was 105%.
Then `COc1ccc(C(=O)c2c(N)c(C#N)cn2-c2cccc(OC)c2)cc1`, with 22.1%.
In the case of `O=C1c2c(c3c4cccnc4[nH]c3c3ccc4ccccc4c23)C(=O)N1CCN1CCCCC1`, the growth is 70.3%.
`C=C1C(=O)O[C@@H]2/C=C(/C)C3=CC(=O)[C@@](C)(C[C@H](OC(=O)/C(C)=C\C)[C@@H]12)O3`: the growth was -11.3% (active).
As to `O=C(CSc1ccc(-c2nc3ccccc3[nH]2)cn1)N1CCN(c2ccccc2F)CC1`, the growth was 50.2%.
For the compound `NCCN1CCN(c2nc(-c3ccccc3)nc3nc(-c4ccccc4)oc23)CC1`, the growth was -27.9% (active).
Consider `COc1ccccc1N1CCN(C2=NN=C(c3cccc(Cl)c3)c3ccccc3C2)CC1`, for which the growth was 9.68% (active).
For the compound `Cc1cc(=O)n2nc(-c3cn(C)c4ccc(Cl)cc34)sc2n1`, the growth was 94.5%.
Then `O=C(CN1C(=O)CSC1=O)Nc1ccc(C(=O)/C=C/c2cc3ccccc3nc2Cl)cc1`, with -13.2% (active); and `COc1cc(C2CC(c3ccc(Nc4nc(NCCO)nc(Nc5ccc(Cl)cc5)n4)cc3)=Nc3c(N)nc(N)nc3N2)cc(OC)c1OC` (stereo not given), with 37.5%.
For the compound `CCc1ccc(NC(=O)N[C@@H](Cc2cc(F)cc(F)c2)C(=O)N[C@@H]2C(=O)N3CCC[C@H]3C(=O)N3CCO[C@H](C)[C@H]3C(=O)N[C@@H](CO)C(=O)N3C[C@H](C)C[C@H]3C(=O)O[C@H]2C)c(F)c1`, the growth was 17%.
In the case of `CS(=O)(=O)c1ccc(-c2nn(-c3ccccc3)cc2/C=C/C(=O)c2ccc(Br)cc2)cc1`, the growth was 32.8%.
`CC(C)C[C@H]1C(=O)O[C@H](C(C)C)C(=O)N(C)[C@@H](C(C)C)C(=O)O[C@H](C(C)C)C(=O)N(C)[C@@H](C(C)C)C(=O)O[C@H](C(C)C)C(=O)N1C`: the growth is -11.1% (active).
For the compound `COCCC[C@H]1O[C@@](O)([C@H](C)[C@@H]2CC(OC)C(O)/C=C(C)/C=C(C)/C=C(\C)C(OC3O[C@@H](C)[C@H](O)C(O)[C@@H]3O)C(C)/C=C(C)/C=C(OC)/C=C(\C)C(=O)O2)C(OC)C(O)[C@]1(C)O[C@H]1C[C@@H](O)[C@H](O[C@H]2C[C@](C)(O)[C@H](O)C(C)O2)C(C)O1` (stereo not given in full), the growth is 27.5%.
In the case of `CCC(CC)N1C(=O)/C(=c2\sc3n(c2=O)C2C(NN=3)N(CC)C(=O)N2CC)c2ccccc21` (stereo not given), the growth was 8.29% (active).
Regarding `Oc1ccc(CSc2nnc(-c3ccncc3)n2-c2ccccc2)c2cccnc12`, the growth was 13.6%.
The value for `CCOC(=O)c1c(NC(=O)c2cccc(C(F)(F)F)c2)sc2c(CN3CCN(C)CC3)c(O)ccc12` was -28.8% (active); that for `Clc1ccc(-c2csc(N/N=C/c3nc4ccccc4n3C3CC3)n2)cc1` was 100%.
Regarding `CSc1ccc(/C(=N/N=C(N)N)c2ccccc2)cc1`, the growth is 17.9%.
For the compound `CCNCCCn1c2c(c3cc(OC)c(OC)cc3c1=O)C(=O)c1cc(OC)cnc1-2`, the growth is -34.9% (active).
For the compound `O=c1[nH]c(CNc2ccc(NCc3c(-c4ccccc4)no[n+]3[O-])cc2)nc2c1cnn2-c1ccccc1`, the growth was 61.9%.
As to `O=C1c2c(c3c4cc(O)ccc4oc3c3[nH]c4ccccc4c23)C(=O)N1O`, the growth was 4.71% (active).
The value for `Oc1ccccc1-c1nnc(SCc2ccc(O)c3ncccc23)o1` was 13.5%.
Consider `Cn1ccnc1C(=O)/C=C/c1ccc(C(=O)Nc2ccc(NC(=O)CCNC(=O)c3csc(Br)n3)cc2)cc1`, for which the growth is 14.5%.
On to `CN(C)C(=O)C1=NC(CO)C(=O)N(c2ccc(Cl)cc2)N1` (stereo not given), for which the growth is 101%.
Then `CCC(C)[C@H]1OC(=O)[C@H](C(C)C)N(C)C(=O)[C@@H](C(C)C)OC(=O)[C@H](C(C)C)N(C)C(=O)[C@@H](C(C)CC)OC(=O)[C@H](C(C)C)N(C)C1=O` (stereo not given in full), with -19.5% (active); and `CCOC(=O)c1c(NC(=O)c2ccc(C(C)(C)C)cc2)sc2cc(OCCN3CCCCC3)ccc12`, with 14.6%; and `COc1ccc(-c2nc(SCCC(C)C)nc(N/N=C\c3ccc(O)cc3)c2C#N)cc1`, with 42.7%.
The value for `CS(=O)c1nccc(-c2c(-c3ccc(F)c(OCCc4ccccc4)c3)nc3sccn23)n1` (stereo not given) was 55.8%; that for `Cn1cc(-c2nn3cc(-c4ccncc4)nc3s2)c2cc(Cl)ccc21` was 19.5%; that for `O=C1C[C@@H](c2ccccc2)Oc2c(Cc3ccccc3O)c(O)c(Cc3cc(Cc4cc(Cc5ccccc5O)ccc4O)ccc3O)c(O)c21` was 88%.
The value for `COc1cc(/C=C/C(=O)c2ccc(N3CCN(C)CC3)cc2)ccc1F` was 28.4%; that for `O=C(/C=C/c1cn(-c2ccccc2)nc1-c1ccc(Cl)cc1)c1cc2ccccc2oc1=O` was 70.8%.
Turning to `CCCCSc1nnc(-c2ccc(-c3ccc(Cl)cc3)nc2C)o1`, the growth was 103%.
On to `COc1cnc2c(c1)C(=O)c1c-2n(CCCNCC2CC2)c(=O)c2cc(F)ccc12`, for which the growth is -38.5% (active).
